A short description of assay [1]: Nuclear factor erythroid 2-related factor 2/antioxidant responsive element (Nrf2/ARE) small molecule agonists: qHTS cell viability counter screen in human keratinocytes (AID 1919968; active means well fitted curve in the direction sought with a large enough effect in the repeat runs; an effect the other way counts as inactive or inconclusive; further: nearly all actives have a fitted effect of over 55% in size). The method, boiled down:
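Fluorescence read-out from CellTiter-Fluor after 1 h at 37 C. Wells held HaCaT-derived ARE-luciferase reporter cells (1,500/well) treated 23 h with DMSO-dissolved compounds. Run in the same wells as the luciferase agonist read.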
On the technique in general: In qHTS, concentration-response curves come from the screen itself.

Assay [2] can be described thus: Nuclear factor erythroid 2-related factor 2/antioxidant responsive element (Nrf2/ARE) small molecule agonists: luciferase reporter gene qHTS assay in human keratinocytes (AID 1919969). Further: nearly all actives have a fitted effect of over 35% in size. In general terms: In a reporter assay the amount or activity of a reporter protein is the signal.
The target of assay [3] is Gonadotropin-releasing hormone receptor (Homo sapiens) (UniProt P30968). Nature of the assay: Human gonadotropin-releasing hormone receptor (GnRHR) small molecule agonists, calcium flux assay in GnRHR-HEK293 cells (AID 1920063). Further: nearly all actives have a fitted effect of over 35% in size. Further: potency means the concentration at half of the fitted maximal effect. The method, boiled down:
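Calcium-dye fluorescence, Ex/Em=480/540, recorded every 1 sec over 3 min after compound addition to GnRHR-HEK293 cells. Cells had been seeded 18 hours earlier and dye-loaded for 1 hour at 37 C. Fifteen concentrations, triplicates.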
For orientation: A change in cytosolic calcium serves as a functional read-out for many receptors and channels.

The target in assay [4] is KiSS-1 receptor (Homo sapiens) (UniProt Q969F8). As to the kind of experiment: Human kisspeptin (KISS1R) small molecule agonists, calcium flux assay in KISS1R-HEK293 cells (AID 1920064; active means well fitted curve in the direction sought with a large enough effect in the repeat runs; an effect the other way counts as inactive or inconclusive). The method, boiled down:
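Calcium flux read-out: kinetic fluorescence at Ex/Em=480/540, 1 s intervals over 3 min, after pin-tool compound addition to dye-loaded KISS1R-HEK293 cells. Fifteen concentrations, triplicates.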

The nature of assay [5]: G protein-coupled receptor (GPCR) small molecule agonists, calcium flux assay: HEK293 wild type cell line counter screen (AID 1920065). Put shortly:
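Agonist mode; 18 h seeding at 37 C, 1 h dye load at 37 C; compounds pinned from DMSO, ATP as positive control; kinetic fluorescence 480/540 nm, 3 min, 1 s reads; 15 concentrations, triplicate.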

Assay [6] can be described thus: p53 small molecule agonists, cell-based qHTS assay with rat liver microsomes (AID 1963578). Further: potency means the concentration at half of the fitted maximal effect. Put shortly:
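Fluorescence from a beta-lactamase reporter under a p53 response element was measured after cells had been incubated 16 h at 37 C with test compound and rat liver microsomes plus NADPH (0.5 mg/mL final each).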

Assay [7] is described as follows: p53 small molecule agonists, cell-based qHTS assay with human liver microsomes: qHTS cell viability counter screen (AID 1963579). Further: nearly all actives have a fitted effect of over 45% in size. Put shortly:
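Seed p53RE-bla cells at 4,000 per well; incubate 5 h at 37 C; add compound, human liver microsomes and NADPH; incubate 16 h at 37 C; add CellTiter-Glo; after 30 min at room temperature, read luminescence.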

Assay [8] in a line: p53 small molecule agonists, cell-based qHTS assay with rat liver microsomes: qHTS cell viability counter screen (AID 1963580). Further: nearly all actives have a fitted effect of over 45% in size. The method, boiled down:
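Cytotoxicity counter screen: intracellular ATP read by CellTiter-Glo luminescence in the p53 reporter wells. HCT-116 p53RE-bla cells were treated for 16 h at 37 C alongside rat liver microsomes and NADPH, each 0.5 mg/mL final.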

Assay [9] can be described thus: p53 small molecule agonists, cell-based qHTS assay: qHTS cell viability counter screen (AID 1963581). Further: nearly all actives have a fitted effect of over 45% in size. The method, boiled down: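 Cytotoxicity read-out: ATP-based luminescence (CellTiter-Glo, 30 min RT) measured in the same wells as the p53 reporter assay, HCT-116 p53RE-bla cells, 16 h compound exposure at 37 C.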
Assay [10] is described as follows: p53 small molecule agonists, cell-based qHTS assay (AID 1963582; active means well fitted activation curve with a large enough effect in the signal ratio in the repeat runs, not every such curve was filed as active; the % refers to the signal ratio). Put shortly: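 Fluorescence intensity read-out of a beta-lactamase reporter under a p53 response element. Cells were exposed to DMSO-dissolved compounds for 16 h at 37 C, then developed with FRET substrate for 2 h at RT.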
The target in assay [11] is 5-hydroxytryptamine receptor 2A (Homo sapiens) (UniProt P28223). As to the kind of experiment: 5-hydroxytryptamine receptor 2A (HTR2A) small molecule antagonists, cell-based qHTS assay (AID 1963586). Further: nearly all actives have a fitted effect of over 45% in size. Put shortly: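 CHO cells stably expressing human HTR2A were plated for 18 h at 37 C, then loaded with calcium dye for 1 h. Compounds were preincubated 5 min at room temperature before DOI (4 nM solution) was added. Kinetic fluorescence was read for 3 min.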
5-hydroxytryptamine receptor 2A (Homo sapiens), sequence (P28223 whole entry, looked up): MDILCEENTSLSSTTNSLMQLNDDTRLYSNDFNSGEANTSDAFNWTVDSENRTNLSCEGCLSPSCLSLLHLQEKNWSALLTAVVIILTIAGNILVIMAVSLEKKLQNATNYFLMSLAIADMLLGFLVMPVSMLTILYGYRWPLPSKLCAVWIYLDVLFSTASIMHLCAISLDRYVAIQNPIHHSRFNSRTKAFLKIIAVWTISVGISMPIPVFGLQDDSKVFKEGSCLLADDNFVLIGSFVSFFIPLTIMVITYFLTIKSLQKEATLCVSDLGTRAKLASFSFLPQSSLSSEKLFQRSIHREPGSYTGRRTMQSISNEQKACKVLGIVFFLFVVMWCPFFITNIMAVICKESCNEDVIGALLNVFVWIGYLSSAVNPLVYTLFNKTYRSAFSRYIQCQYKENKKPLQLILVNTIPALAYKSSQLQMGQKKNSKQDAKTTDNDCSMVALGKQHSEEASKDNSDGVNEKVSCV

For assay [12] the target is unchanged. Nature of the assay: 5-hydroxytryptamine receptor 2A (HTR2A) small molecule agonists, cell-based qHTS assay (AID 1963587). Further: nearly all actives have a fitted effect of over 30% in size. The method, boiled down: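 Kinetic calcium-flux fluorescence (2 min, 1 sec intervals) after compound addition in agonist mode. HTR2A-CHO cells were cultured 18 h, then dye-loaded 1 h at 37 C.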
Assay [13] has as its target Muscarinic acetylcholine receptor M1 (Homo sapiens) (UniProt P11229). As to the kind of experiment: Cholinergic receptor muscarinic 1 (CHRM1) small molecule antagonists, cell-based qHTS assay (AID 1963588). Further: nearly all actives have a fitted effect of over 40% in size. Further: potency means the concentration at half of the fitted maximal effect. Put shortly:
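Compounds were tested at 15 concentrations in three independent runs. Dye-loaded CHRM1-CHO cells were exposed 5 min at room temperature before stimulation by acetylcholine added at 50nM. Intracellular calcium was read kinetically on FDSS for 3 min.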

Assay [14] shares this target. Nature of the assay: Cholinergic receptor muscarinic 1 (CHRM1) small molecule agonists, cell-based qHTS assay (AID 1963589). Further: nearly all actives have a fitted effect of over 35% in size. The method, boiled down:
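Calcium flux read-out: kinetic fluorescence at 1 sec intervals after pin-tool compound addition to dye-loaded CHRM1-CHO cells (human M1). Agonist mode; 15 concentrations tested in triplicate independent runs.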

The nature of assay [15]: cAMP Responsive Elements (CRE) small molecule antagonists, cell-based qHTS assay (AID 1963591; active means well fitted inhibition curve with a large enough effect in the signal ratio in the repeat runs, not every such curve was filed as active; the % refers to the signal ratio). The method, boiled down:
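HEK293T CRE-bla; 18 h preincubation; compound pin-transfer; NKH477 0.25 uM final, 3 h, 37 C; LiveBLAzer FRET substrate 2 h RT.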

Assay [16] has as its target Beta-2 adrenergic receptor (Homo sapiens) (UniProt P07550). Nature of the assay: Adrenergic beta2 receptor (ADRB2) small molecule agonists, cell-based qHTS assay (AID 1963593). Further: potency means the concentration at half of the fitted maximal effect.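 On activation: CHO cells stably overexpressing human ADRB2.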 Put shortly: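 CHO cells stably over-expressing ADRB2 were plated overnight at 37C, then dosed with compounds plus a stimulation mix containing 100uM IBMX and 25uM Ro-20-1724 for 0.5hr at room temperature. cAMP was measured by HTRF competition, 1hr.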

Assay [17] concerns the target D(2) dopamine receptor (Homo sapiens) (UniProt P14416). Nature of the assay: Dopamine D2 receptor (DRD2) small molecule agonists, cell-based qHTS assay (AID 1963594). Further: nearly all actives have a fitted effect of over 35% in size. Further: potency means the concentration at half of the fitted maximal effect. The method, boiled down: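 cAMP accumulation in DRD2-HEK293 cells measured by HTRF after 1 h detection; compounds added 10 min before NKH477 (200nM […]) forskolin-analogue stimulation, 30 min at room temperature, with Ro20-1724 present at 0.1 mM final.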

Assay [18] shares this target. Nature of the assay: Dopamine D2 receptor (DRD2) small molecule antagonists, cell-based qHTS assay (AID 1963595; active means well fitted inhibition curve with a large enough effect in the signal ratio in the repeat runs, with a control signal flat; the % refers to the signal ratio; further: potency means the concentration at half of the fitted maximal effect). The method, boiled down: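 Readout: HTRF cAMP, cAMP-d2 competing with cellular cAMP for anti-cAMP cryptate, read after 1 h. Cells: DRD2-HEK293. Conditions: 0.1 mM Ro20-1724, 12 nM quinpirole, 200 nM NKH477, 30 min RT.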
A short description of assay [19]: cAMP Responsive Elements (CRE) small molecule agonists, cell-based qHTS assay (AID 1963590). The method, boiled down:
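Beta-lactamase reporter readout: LiveBLAzer B/G FRET substrate, 2 h at room temperature, added after 3 h compound treatment of CRE-bla HEK 293T cells at 37 C/5% CO2.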

The target in assay [20] is Beta-2 adrenergic receptor (Homo sapiens) (UniProt P07550). Nature of the assay: Adrenergic beta2 receptor (ADRB2) small molecule antagonists, cell-based qHTS assay (AID 1963592). Further: series mostly up to about 92 µM; nearly all actives have a fitted effect of over 50% in size. The method, boiled down:
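Assay format: CHO-ADRB2 cells, 18-20hr seeding at 37C/5% CO2, then compound plus 1nM isoproterenol agonist mix for 0.5hr RT. Homogeneous time-resolved fluorescence cAMP detection after 1hr, expressed as 665/615 nm ratio.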

Structures are written as SMILES. A number with no mark means an inactive call. Results filed as inconclusive are left out. Active and inactive are the calls of the source. Unless noted, the call rests on the fitted dose curve.

D(2) dopamine receptor (Homo sapiens), sequence (P14416 whole entry, looked up): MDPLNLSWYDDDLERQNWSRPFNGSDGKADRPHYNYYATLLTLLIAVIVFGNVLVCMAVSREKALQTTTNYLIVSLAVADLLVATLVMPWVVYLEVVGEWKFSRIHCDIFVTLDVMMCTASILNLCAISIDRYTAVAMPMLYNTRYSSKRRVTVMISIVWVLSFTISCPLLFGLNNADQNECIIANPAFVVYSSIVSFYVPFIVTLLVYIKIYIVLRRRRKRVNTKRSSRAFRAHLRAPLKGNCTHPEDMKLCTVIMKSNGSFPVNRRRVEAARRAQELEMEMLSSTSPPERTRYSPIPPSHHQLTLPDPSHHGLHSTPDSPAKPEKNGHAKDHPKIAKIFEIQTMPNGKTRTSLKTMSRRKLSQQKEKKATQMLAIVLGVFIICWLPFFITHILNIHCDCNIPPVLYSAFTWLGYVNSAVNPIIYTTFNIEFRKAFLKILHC
Gonadotropin-releasing hormone receptor (Homo sapiens), sequence (P30968 whole entry, looked up): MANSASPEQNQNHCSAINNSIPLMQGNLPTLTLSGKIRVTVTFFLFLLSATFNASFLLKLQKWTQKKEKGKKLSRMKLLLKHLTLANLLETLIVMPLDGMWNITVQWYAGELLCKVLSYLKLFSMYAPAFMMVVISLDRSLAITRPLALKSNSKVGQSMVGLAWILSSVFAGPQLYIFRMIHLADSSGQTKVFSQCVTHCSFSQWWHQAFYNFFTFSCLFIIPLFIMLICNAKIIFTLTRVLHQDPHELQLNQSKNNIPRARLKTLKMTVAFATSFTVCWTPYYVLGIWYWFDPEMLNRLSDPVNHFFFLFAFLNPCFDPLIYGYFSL
Muscarinic acetylcholine receptor M1 (Homo sapiens), sequence (P11229 whole entry, looked up): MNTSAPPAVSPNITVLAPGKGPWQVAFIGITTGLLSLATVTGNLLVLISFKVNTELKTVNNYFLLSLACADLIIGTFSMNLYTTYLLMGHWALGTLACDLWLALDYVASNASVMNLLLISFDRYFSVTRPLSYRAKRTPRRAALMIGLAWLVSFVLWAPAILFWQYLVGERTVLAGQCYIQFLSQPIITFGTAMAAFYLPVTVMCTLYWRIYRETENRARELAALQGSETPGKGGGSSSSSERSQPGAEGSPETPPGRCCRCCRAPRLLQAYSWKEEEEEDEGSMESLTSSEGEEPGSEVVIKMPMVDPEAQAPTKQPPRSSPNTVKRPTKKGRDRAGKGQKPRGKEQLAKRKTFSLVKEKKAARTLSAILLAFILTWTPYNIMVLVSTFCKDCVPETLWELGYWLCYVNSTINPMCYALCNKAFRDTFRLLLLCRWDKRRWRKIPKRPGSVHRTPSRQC
Beta-2 adrenergic receptor (Homo sapiens), sequence (P07550 whole entry, looked up): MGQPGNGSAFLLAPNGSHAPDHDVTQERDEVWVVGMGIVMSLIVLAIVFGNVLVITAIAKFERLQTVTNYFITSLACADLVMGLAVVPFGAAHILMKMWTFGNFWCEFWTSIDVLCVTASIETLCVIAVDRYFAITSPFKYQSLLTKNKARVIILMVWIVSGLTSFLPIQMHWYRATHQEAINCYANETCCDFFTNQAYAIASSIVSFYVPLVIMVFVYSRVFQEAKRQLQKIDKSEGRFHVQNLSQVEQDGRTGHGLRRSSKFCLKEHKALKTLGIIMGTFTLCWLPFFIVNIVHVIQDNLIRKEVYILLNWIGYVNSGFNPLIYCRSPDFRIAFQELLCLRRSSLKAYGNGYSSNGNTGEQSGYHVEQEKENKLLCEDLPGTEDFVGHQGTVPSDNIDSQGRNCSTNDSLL
KiSS-1 receptor (Homo sapiens), sequence (Q969F8 whole entry, looked up): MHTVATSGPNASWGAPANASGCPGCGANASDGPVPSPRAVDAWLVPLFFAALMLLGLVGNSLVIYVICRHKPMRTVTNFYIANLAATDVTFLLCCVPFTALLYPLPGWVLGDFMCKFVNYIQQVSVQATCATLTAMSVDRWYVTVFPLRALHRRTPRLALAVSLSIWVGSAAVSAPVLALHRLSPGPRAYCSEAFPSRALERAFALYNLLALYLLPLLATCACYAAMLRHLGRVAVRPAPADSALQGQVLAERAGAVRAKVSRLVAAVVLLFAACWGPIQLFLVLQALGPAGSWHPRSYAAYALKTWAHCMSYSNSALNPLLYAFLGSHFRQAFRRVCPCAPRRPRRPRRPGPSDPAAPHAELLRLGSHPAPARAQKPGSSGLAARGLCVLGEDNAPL

On to `CNCC(=O)c1ccc(O)c(O)c1`, for which the Potency result in assay [1], in assay [2], in assay [4], in assay [5], in assay [6] and in [7] was “inactive” throughout. For the same compound, the Potency result in assay [8], in [9], in assay [10], in assay [11], in [12] and in assay [13] was “inactive” each time. The Potency result in [14] and in assay [15] was “inactive” throughout. Besides, the Potency in assay [3] is 5.35 µM (active); in assay [16], 0.531 µM (active); in assay [17], 26.6 µM (active); in assay [18] it was 26.6 µM (active).

Regarding `N#C/C(N)=C(/N)C#N`, the Potency result in assay [1], in [2], in assay [3], in assay [4], in [5] and in assay [6] was “inactive” in each case. Also, the Potency result in [7], in [8], in [9], in [10], in [11] and in assay [12] was “inactive” each time. Also, the Potency result in assay [13], in [14], in [19], in assay [15], in assay [20] and in [16] was “inactive” each time. The Potency result in assay [17] and in [18] was “inactive” in each case.

`CCOP(=S)(OCC)SCn1nnc2ccccc2c1=O`: the Potency result in assay [1], in [2], in assay [3], in [4], in assay [5] and in [7] was “inactive” throughout. Further, the Potency entry in assay [8], in [10], in [13], in [14], in [20] and in [17] was “inactive” in each case.

As to `c1ccc2c(c1)[nH]c1cnccc12`, the Potency result in [1], in [2], in assay [3], in assay [4], in assay [5] and in assay [7] was “inactive” in each case. Further, the Potency entry in assay [8], in assay [9], in assay [12], in assay [13], in [14] and in assay [19] was “inactive” throughout. The Potency entry in assay [15], in assay [20], in [16] and in [17] was “inactive” each time. For the same compound, the Potency in assay [6] is 36.4 µM (active).

`O=CCCl`: the Potency entry in assay [1], in assay [2], in assay [3], in assay [4], in assay [5] and in [6] was “inactive” in each case. The Potency entry in assay [7], in assay [8], in [9], in assay [10], in assay [12] and in assay [13] was “inactive” each time. The Potency entry in assay [14], in assay [19], in assay [15], in assay [20], in assay [16] and in assay [17] was “inactive” each time. Besides, the Potency entry in assay [18] is “inactive”.

Turning to `COc1cccc(C(=O)NN(C(=O)c2cc(C)cc(C)c2)C(C)(C)C)c1C`, the Potency result in [1], in [2], in assay [3], in assay [4], in [5] and in assay [6] was “inactive” each time. For the same compound, the Potency result in [7], in assay [8], in [9], in [10], in [11] and in assay [12] was “inactive” each time. For the same compound, the Potency result in [14], in assay [20], in [17] and in assay [18] was “inactive” each time. Also, the Potency in [13] is 14.9 µM (active).

As for `CN1COCN(Cc2cnc(Cl)s2)/C1=N\[N+](=O)[O-]`, the Potency entry in assay [1], in [2], in [3], in [4], in [5] and in assay [6] was “inactive” each time. For the same compound, the Potency entry in assay [7], in assay [8], in assay [9], in assay [10], in [11] and in [12] was “inactive” each time. The Potency entry in assay [13], in assay [14], in assay [19], in assay [15], in assay [20] and in assay [17] was “inactive” in each case. For the same compound, the Potency result in assay [18] is “inactive”.

The values above are taken from PubChem BioAssay (Tox21).
